Experimental data as given in the OligoGym collection.
Also: reference of the scale not given here.

These sequences were tested against DLAT (assay: pooled miR-30 sensor sort-seq; sequence = guide strand). Details: shRNA.
With TAGAAAGGTAATAATGAGGTAT the sensor-assay potency score (higher = more potent) was -0.0638. Work on TTGTGTAAGATCAATCCCTTTC yielded a sensor-assay potency score (higher = more potent) of -0.362. TTCATTATCTGCAGGGACCAGT showed a sensor-assay potency score (higher = more potent) of -0.346. With ATATCTGTGAAGACACCTGTAG the sensor-assay potency score (higher = more potent) was -0.267. With TAGGTGTGATGAGTCCTGCAGG the sensor-assay potency score (higher = more potent) was -0.602. TTCTCTACTGCCAACTTCTTTG was tested, and the sensor-assay potency score (higher = more potent) was -0.772. Sequence TAATCGCTGTGCAATAACCCGA has a sensor-assay potency score (higher = more potent) of -0.457. In the case of TTGTCTTATAACTGTGTCCATC, the sensor-assay potency score (higher = more potent) is reported as -1.31. TAAGTCTCCTTCACTTAGCTTC showed a sensor-assay potency score (higher = more potent) of -0.196. TTTTAAATCTGTTACTTCGGTT was tested, and the sensor-assay potency score (higher = more potent) was -0.836. With TTGCTAAAGAAACAACATCATT the sensor-assay potency score (higher = more potent) was -1.57. For TATCTTATTAAGTTCTTTCCGT, the sensor-assay potency score (higher = more potent) was 0.0125.

These sequences were tested against DLGAP2 in the same assay as above. Details: shRNA.
In the case of TAGCTGTGACTCCTTGTTCGGA, the sensor-assay potency score (higher = more potent) is reported as -0.676. TTCAACTTCACTGAAGACGGAC showed a sensor-assay potency score (higher = more potent) of -0.0753. For TAGAACGTTTAAAACGTCCGTG, the sensor-assay potency score (higher = more potent) was -0.169. Work on TTGTTCGGAAACATCCCGGGAG yielded a sensor-assay potency score (higher = more potent) of 0.236. With ATAGGTGCTGTCGCTGTCCAGG the sensor-assay potency score (higher = more potent) was -0.97. Sequence TAGATCTCGATGCTGTCCGCGC has a sensor-assay potency score (higher = more potent) of -0.416. TTTTTTTGAATGCTACAGCTGG gave a sensor-assay potency score (higher = more potent) of -0.304. In the case of TCCTTGTTCGGAAACATCCCGG, the sensor-assay potency score (higher = more potent) is reported as -1.01. In the case of TTGTCTGTCGGGCAGGTCCAGG, the sensor-assay potency score (higher = more potent) is reported as -1.29. TTTACCGAGAATTTCCTCCGAG gave a sensor-assay potency score (higher = more potent) of 0.34. Sequence TTGTATATGAGACAGCTGCTGT has a sensor-assay potency score (higher = more potent) of -0.506. TTGACGTCGTTGTTGCTCTTGG showed a sensor-assay potency score (higher = more potent) of 0.201.

These sequences were tested against DMBX1 in the same assay as above. Details: shRNA.
TGACTGCTCAGACAGACTCAGG showed a sensor-assay potency score (higher = more potent) of -1.97. TGGGTAGTGAGTCTTCTGGAAG showed a sensor-assay potency score (higher = more potent) of -2.04. Work on TTGAACCACACCTGCACCCGGG yielded a sensor-assay potency score (higher = more potent) of -0.844. TTACTGTTCAGGGTAGCTGATG showed a sensor-assay potency score (higher = more potent) of -1.25. In the case of TCTGGGTAGTGAGTCTTCTGGA, the sensor-assay potency score (higher = more potent) is reported as -0.662. In the case of TGAACCACACCTGCACCCGGGC, the sensor-assay potency score (higher = more potent) is reported as -1.56. TTCCTTCTGCAGGCTACGCTGC showed a sensor-assay potency score (higher = more potent) of -1.18. TGAGCCGTGAACGCTGTGCGGC showed a sensor-assay potency score (higher = more potent) of -1.33. Work on TTTTACTGTTCAGGGTAGCTGA yielded a sensor-assay potency score (higher = more potent) of -0.522. For TTCTTCCGGAACTTGGCCCGGC, the sensor-assay potency score (higher = more potent) was -0.414. TTGTACATGGCGCTGAGTGAGT showed a sensor-assay potency score (higher = more potent) of -0.81. TCACGCATCACCACATCTGGGT gave a sensor-assay potency score (higher = more potent) of 0.0309.

The sequences below were run against DMKN in the same assay as above. Details: shRNA.
TGTAATTGTAGTTCTGATCGGC was tested, and the sensor-assay potency score (higher = more potent) was 0.784. TTCCTCTCCGCTCTGCAGGGGG showed a sensor-assay potency score (higher = more potent) of -0.64. Work on TTTGCAGGGGTCTTGACTGAGT yielded a sensor-assay potency score (higher = more potent) of -1.13. In the case of TGCCTGTCTGCCAATCTCGTGC, the sensor-assay potency score (higher = more potent) is reported as -0.915.
